Compounds without any hit were thinned out: in the full panel of roughly 83,000, 20% have a hit.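 Single-concentration screen, 48 h exposure, 96-well plates. Endpoint: percent growth. Below 10 = active.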 Unmarked numbers belong to inactive results. Active and inactive are the calls of the source.

What all share (experiment): NCI-60 one-dose screen, 48 h (100 = growth as untreated, 0 = no growth, -100 = all killed)
For one assay, the system named is HCT-15 colon. Conditions: 10 µM unless noted.
A further assay has as its system HT29 colon. Conditions: 10 µM unless noted.
Another assay deals with SNB-75 CNS. Conditions: 10 µM unless noted.
The subject of the next assay is SNB-19 CNS. Conditions: 10 µM unless noted.
A further assay relates to U251 CNS. Conditions: 10 µM unless noted.
The next assay deals with PC-3 prostate. Conditions: 10 µM unless noted.
A further assay deals with SK-MEL-5 melanoma. Conditions: 10 µM unless noted.
The subject of a further assay is UACC-62 melanoma. Conditions: 10 µM unless noted.
Another assay deals with LOX IMVI melanoma. Conditions: 10 µM unless noted.
In the next assay the test system is SK-MEL-28 melanoma. Conditions: 10 µM unless noted.
The next assay concerns SK-MEL-2 melanoma. Conditions: 10 µM unless noted.
The next assay concerns EKVX NSCLC. Conditions: 10 µM.
The next assay relates to SN12C renal. Conditions: 10 µM unless noted.
For the next assay, the system named is UO-31 renal. Conditions: 10 µM unless noted.
The next assay has as its system TK-10 renal. Conditions: 10 µM unless noted.
Another assay has as its system ACHN renal. Conditions: 10 µM unless noted.
In another assay the test system is CAKI-1 renal. Conditions: 10 µM unless noted.
Another assay relates to A498 renal. Conditions: 10 µM unless noted.
The next assay concerns CCRF-CEM leukemia. Conditions: 10 µM.
Another assay concerns MOLT-4 leukemia. Conditions: 10 µM unless noted.

In the case of `CC(C)OC(=O)Nn1cnc2ccccc21`, the growth was 120% with HCT-15 colon; 111% in the assay with HT29 colon; 128% with SNB-75 CNS; 111% with SNB-19 CNS; 106% with U251 CNS; 101% in the assay on PC-3 prostate. For the same compound, the growth is 108% in the assay on SK-MEL-5 melanoma; 107% with UACC-62 melanoma; 114% with LOX IMVI melanoma; 128% with SK-MEL-28 melanoma; 106% with SK-MEL-2 melanoma; 106% with EKVX NSCLC. The growth in the assay with SN12C renal was 113%; in the assay with UO-31 renal, 93.1%; in the assay on TK-10 renal it was 87.6%; in the assay with ACHN renal, 114%; in the assay with CAKI-1 renal, 92.2%; in the assay on A498 renal it was 119%. In addition, the growth is 81% in the assay with CCRF-CEM leukemia and 75.2% in the assay on MOLT-4 leukemia.
With `CCOC(=O)c1c2c(cn1Cc1ccccc1)-c1oncc1CC2`, the growth is 105% in the assay on HCT-15 colon; 111% in the assay on HT29 colon; 84% with SNB-75 CNS; 84.9% in the assay on SNB-19 CNS; 72.7% in the assay with U251 CNS; 97.3% in the assay on PC-3 prostate. For the same compound, the growth in the assay on SK-MEL-5 melanoma was 102%; in the assay on UACC-62 melanoma, 91.9%; in the assay on LOX IMVI melanoma, 98.9%; in the assay with SK-MEL-28 melanoma, 108%; in the assay with SK-MEL-2 melanoma, 115%; with EKVX NSCLC, 91.3%. The growth in the assay with SN12C renal was 76.1%; in the assay with UO-31 renal, 48.7%; with TK-10 renal, 77.4%; in the assay with ACHN renal it was 94.1%; with CAKI-1 renal, 82.8%; in the assay on A498 renal, 50.5%. For the same compound, the growth in the assay with CCRF-CEM leukemia is 96%; with MOLT-4 leukemia, 100%.
In the case of `COc1cc2oc(-c3ccc(NC(=O)c4ccccc4)cc3)cc(=O)c2c(OC)c1OC`, the growth in the assay with HCT-15 colon is 79.2%; in the assay on HT29 colon, 84.3%; in the assay with SNB-75 CNS, 81%; in the assay on SNB-19 CNS, 75%; in the assay on U251 CNS it was 90.5%; in the assay with PC-3 prostate, 71.7%. Also, the growth was 85.7% in the assay on SK-MEL-5 melanoma; 85.4% in the assay on UACC-62 melanoma; 92.5% in the assay with LOX IMVI melanoma; 93.3% with SK-MEL-28 melanoma; 92.1% with SK-MEL-2 melanoma; 90.8% in the assay on EKVX NSCLC. The growth with SN12C renal was 83.7%; in the assay with UO-31 renal, 88.7%; in the assay on TK-10 renal, 91.8%; in the assay on ACHN renal, 83.5%; in the assay on CAKI-1 renal, 96.8%; in the assay with A498 renal it was 90.9%. The results for the growth with CCRF-CEM leukemia and with MOLT-4 leukemia were 82.2% and 92.2%, respectively.
`Cc1c(CN(C)C)cc(C(C)C)cc1C(C)C`: the growth was 113% with HCT-15 colon; 86.4% in the assay with HT29 colon; 96.7% with SNB-75 CNS; 102% in the assay with SNB-19 CNS; 100% in the assay on U251 CNS; 109% in the assay on PC-3 prostate. Also, the growth in the assay with SK-MEL-5 melanoma was 104%; in the assay with UACC-62 melanoma it was 106%; in the assay with LOX IMVI melanoma, 98.7%; in the assay with SK-MEL-28 melanoma, 107%; in the assay on SK-MEL-2 melanoma, 107%; with EKVX NSCLC, 106%. Further, the growth was 96.9% in the assay on SN12C renal; 108% in the assay with UO-31 renal; 94.9% in the assay with TK-10 renal; 112% in the assay with ACHN renal; 103% in the assay on CAKI-1 renal; 94.8% in the assay with A498 renal.
For the compound `CSC1=Nc2c(c(C)c(-c3ccccc3)n2CCCCl)C2=NC(=O)CN12`, the growth is 64.9% in the assay with HCT-15 colon; 23.5% in the assay with HT29 colon; 21.2% in the assay with SNB-75 CNS; 81.2% in the assay on SNB-19 CNS; 51.6% with U251 CNS; 68.9% with PC-3 prostate. In addition, the growth with SK-MEL-5 melanoma was 50.7%; in the assay on UACC-62 melanoma, 36.7%; with LOX IMVI melanoma it was 49.8%; with SK-MEL-28 melanoma, 55.9%; in the assay with SK-MEL-2 melanoma, 75.4%; in the assay on EKVX NSCLC it was 54.2%. Also, the growth with SN12C renal is 86.3%; with UO-31 renal, 57.2%; in the assay on TK-10 renal, 105%; in the assay on ACHN renal, 88.3%; in the assay with CAKI-1 renal it was 57.7%; in the assay on A498 renal, 46.9%. For the same compound, the growth with CCRF-CEM leukemia is 51.9%; in the assay on MOLT-4 leukemia, 50.6%.
Take `CCCCN(CCCC)CC(O)CN(CC)CC` (stereo not drawn): the growth with HCT-15 colon is 104%; in the assay with HT29 colon, 88%; with SNB-75 CNS, 87.3%; in the assay on SNB-19 CNS it was 105%; in the assay with U251 CNS, 102%; with PC-3 prostate, 97.7%. For the same compound, the growth in the assay with SK-MEL-5 melanoma was 96.2%; in the assay on UACC-62 melanoma, 105%; with LOX IMVI melanoma, 96.1%; in the assay with SK-MEL-28 melanoma, 109%; with SK-MEL-2 melanoma, 91.5%; in the assay on EKVX NSCLC it was 107%. The growth with SN12C renal was 96.4%; with UO-31 renal, 72.8%; in the assay on TK-10 renal, 92.7%; with ACHN renal, 102%; in the assay with CAKI-1 renal it was 93.8%; in the assay on A498 renal, 111%. In addition, the results for the growth with CCRF-CEM leukemia and in the assay with MOLT-4 leukemia were 104% and 96%, respectively.
`COCn1c(C(=O)OC)cc2oc(/C=C3/SC(=S)N(N)C3=O)cc21`: the growth in the assay with HCT-15 colon is 105%; with HT29 colon it was 97.2%; with SNB-75 CNS it was 64.6%; in the assay with SNB-19 CNS, 97.2%; in the assay with U251 CNS it was 75.8%; in the assay on PC-3 prostate, 57.2%. The growth was 91.7% in the assay with SK-MEL-5 melanoma; 94% with UACC-62 melanoma; 87.3% with LOX IMVI melanoma; 92.9% with SK-MEL-28 melanoma; 96.9% in the assay on SK-MEL-2 melanoma; 91.8% with EKVX NSCLC. Further, the growth was 121% with SN12C renal; 95.7% in the assay with UO-31 renal; 101% with TK-10 renal; 110% with ACHN renal; 87.3% with CAKI-1 renal; 54% with A498 renal. The growth is 98.1% in the assay on CCRF-CEM leukemia and 68.6% in the assay on MOLT-4 leukemia.
Turning to `C=C(C)[C@@H]1CC[C@]2(COC(=O)c3ccccc3C(=O)O)CC[C@]3(C)[C@H](CC[C@@H]4[C@@]5(C)CCCNC(C)(C)[C@@H]5CC[C@]43C)[C@@H]12`, the growth in the assay with HCT-15 colon is 58%; with HT29 colon it was 26.6%; in the assay on SNB-75 CNS it was 75%; in the assay on SNB-19 CNS, 71%; in the assay with U251 CNS, 44.8%; in the assay on PC-3 prostate, 20.8%. Further, the growth with SK-MEL-5 melanoma was 46.2%; with UACC-62 melanoma, 75.6%; in the assay with LOX IMVI melanoma it was 48.3%; in the assay on SK-MEL-28 melanoma it was 74.4%; in the assay with SK-MEL-2 melanoma it was 94.4%; with EKVX NSCLC, 78.6%. In addition, the growth with SN12C renal is 59.3%; with UO-31 renal, 72.7%; in the assay with TK-10 renal, 65.6%; with ACHN renal it was 65%; in the assay on CAKI-1 renal it was 91.7%; with A498 renal it was 113%. The growth in the assay on CCRF-CEM leukemia was 28.8%; in the assay on MOLT-4 leukemia, -7.13% (active).

These data come from PubChem BioAssay (NCI).
